Experimental data reported in PubChem BioAssay (EPA / NIEHS).
The source made the active and inactive calls. How the source made its calls: active means hit-call score of the fitted dose curve at least 0.9, where 1 is the maximum; inactive means score below 0.9.

Read-out: Cellular tumor antigen p53 (Homo sapiens) (UniProt P04637)
Assay: LTEA_HepaRG_TP53: Life Technologies and Expression Analysis (LTEA) Assay for Tumor Protein P53 (TP53) using HepaRG (AID 2283537)
Conditions: mRNA level, 48 h; actives raise or lower the signal
Protocol: LTEA_HepaRG is a cell based, multiplexed-readout assay that uses HepaRG, a human liver cell line, with measurements taken at 48 hours after chemical dosing on a 96-well plate.LTEA_HepaRG_TP53 is one of 102 assay component(s) measured in the LTEA HepaRG cell culture assay. It is a marker of Oxidative Stress.Data from the assay component LTEA_HepaRG_TP53 was analyzed into 1 endpoint. This assay endpoint, LTEA_HepaRG_TP53, was analyzed with bidirectional fitting relative to DMSO as the negative control and baseline of activity. Using a type of inducible reporter, measures of mRNA induction for gain or loss-of-signal activity can be used to understand regulation of transcription factor activity. To generalize the intended target to other relatable targets, this assay endpoint is annotated to the dna binding intended target family, where the subfamily is tumor suppressor.
A total of 1060 chemcials from the ToxCast library were tested in eight-point concentration-response experiments. Cell culture and cytotoxicity assays were conducted at Thermo Fisher Scientific's Custom Services facility (Madison, WI). A single lot of human HepaRG cells (Thermo Fisher Scientific, Frederick, MD) was used for the cell culture experiments. 96-well format collagen type I coated plates of human HepaRG cells were prepared using established methods. Briefly, cryopreserved HepaRG cells were thawed, plated at a density of approximately 100,000 cells/well in HepaRG Thaw, Plate, and General Purpose media (HPRG770, Thermo Fisher Scientific), and incubated for 48 hours. 0.5% DMSO was selected as vehicle control to balance the requisite need of DMSO in HepaRG cultures to maintain differentiation (for example, baseline metabolism, proportions of hepatocytes vs. cholangiocytes), while enabling further hepatic receptor pathway activation (for example, PXR and CAR) in response to chemical exposure. 48 hours after plating, the culture medium was replaced with HepaRG Serum-Free Incudtion Media. Cells were exposed to each test chemical in duplicate and maintained in CO2 incubators for another 48 hours. Chemical plates were thawed to room temperature and 200x concentrations of treatment groups were prepared. 8-point conentration-reponse curves were made with the highest exposure at 100 uM, followed by half-log dilutions, all in 0.5% DMSO. Each test plate contained variouse controls, induction positive controls (1mM phenobarbital), cytotoxicity positive controls ([…] aflatoxin B1), vehicle controls (0.5% DMSO), and total lysis controls (0.5% DMSO). Cell morphology images were taken using an Essen IncuCyte FLR automated microscope, with six 96-well plates imaged in about 24 minutes. Images were captured and exported and JPEG files. Spent culture media was transfered to black-well plates for the LDH assay, and remaining media was sorted at -80 C for later use. Cells were treated with RLT buffer and frozen until shipped for gene expression analysis. Total RNA was isolated from the cell suspension in 75 uL of Buffer RLT (Qiagen, Germantown, MD 20874) by Quintiles/Expression Analysis (Durham, NC) using a custom isolation procedure. Total RNA from each plate well was transferred to a preamplification plate. Fluidigm's 96.96 Dynamic ArrayTM (Fluidigm, Amsterdam, the Netherlands) technology was used for gene expression analyses by quantitative reverse transcription polymerase chain reaction (qRT-PCR, performed by Quintiles/Expression Analysis, Durham, NC)89. Standard TaqManTM Assays (Applied Biosystems/ThermoFisher Scientific, Foster City, CA) were used to assess the expression of 93 genes selected based on their selectivity and sensitivity to important hepatic receptors known to be modulated by environmental chemicals; importance in human hepatocyte functionality; and hepatotoxicity. […]

Cellular tumor antigen p53 (Homo sapiens), sequence (P04637 whole entry, looked up): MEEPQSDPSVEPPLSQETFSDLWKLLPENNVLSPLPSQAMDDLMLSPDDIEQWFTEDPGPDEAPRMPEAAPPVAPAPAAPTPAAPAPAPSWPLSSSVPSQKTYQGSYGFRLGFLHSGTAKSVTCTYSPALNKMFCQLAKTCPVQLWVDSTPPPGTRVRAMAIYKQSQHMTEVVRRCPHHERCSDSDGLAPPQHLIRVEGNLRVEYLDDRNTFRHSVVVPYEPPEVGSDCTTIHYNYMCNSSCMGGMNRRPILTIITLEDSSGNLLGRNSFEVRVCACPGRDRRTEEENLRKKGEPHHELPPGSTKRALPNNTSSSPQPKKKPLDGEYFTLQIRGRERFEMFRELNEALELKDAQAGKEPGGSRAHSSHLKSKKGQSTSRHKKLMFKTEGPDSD

**Q.** How did the outcome turn out when `CCCCCCCCCCCCCCCCOS(=O)(=O)O` was run?
**A.** The outcome was “inactive”.

**Q.** How did the outcome turn out when `CCCCCCCCCC` was run?
**A.** Its outcome is “inactive”.

**Q.** `CC(C)c1nnc2ccc(-c3ocnc3-c3cc(F)ccc3F)cn12` was tested. Which outcome did it give?
**A.** The outcome was “inactive”.

**Q.** Which outcome does the source give for `NNC(=O)c1ccncc1` here?
**A.** The outcome was “inactive”.

**Q.** With `O=C(O)c1ccc2c(c1)nc(C(=O)NC1CCN(C3CC3)CC1)n2Cc1cc(-c2ccc(Cl)s2)on1` as the molecule, how does the outcome read?
**A.** The outcome was “inactive”.

**Q.** Which outcome does the source give for `O=C(O)c1cccc(C[C@@H]2COc3ccc(OCc4nc5cc(F)ccc5s4)cc3[C@@H]2O)c1` here?
**A.** Its outcome is “inactive”.

**Q.** Which outcome does the source give for `CC1(C)C(=O)N(Cl)C(=O)N1Cl` here?
**A.** The outcome was “inactive”.

**Q.** Which outcome does the source give for `C=CN1CCCC1=O` here?
**A.** Its outcome is “inactive”.

**Q.** How did the outcome turn out when `CCCCCCCC1CCC(=O)O1` (centres undefined) was run?
**A.** Its outcome is “inactive”.

**Q.** For `CCCCN1C(=O)[C@@H]([C@H](O)C2CCCCC2)NC(=O)C12CCN(Cc1ccc(Oc3ccc(C(=O)O)cc3)cc1)CC2`, which outcome is on record?
**A.** Its outcome is “inactive”.

**Q.** With `Cn1c(=O)c2[nH]cnc2n(C)c1=O` as the molecule, how does the outcome read?
**A.** The outcome was “inactive”.

**Q.** With `CC(=O)c1ccccc1` as the molecule, how does the outcome read?
**A.** The outcome was “inactive”.

**Q.** Which outcome does the source give for `CCc1ccc(O)c(C(C)(C)C)c1` here?
**A.** Its outcome is “inactive”.

**Q.** `OC(CCl)CCl` was tested. Which outcome did it give?
**A.** Its outcome is “inactive”.

**Q.** Which outcome does the source give for `O=C1CN(N=Cc2ccc([N+](=O)[O-])o2)C(=O)N1` here?
**A.** Its outcome is “inactive”.

**Q.** For `CCCCOC(=O)c1ccccc1`, which outcome is on record?
**A.** Its outcome is “inactive”.

**Q.** For `CCOC(N)=O`, which outcome is on record?
**A.** Its outcome is “inactive”.

**Q.** For `C[C@]12C=CC(=O)C=C1CC[C@H]1[C@@H]3C[C@@H](O)[C@](O)(C(=O)CO)[C@@]3(C)C[C@H](O)[C@@]12F`, which outcome is on record?
**A.** The outcome was “inactive”.

**Q.** Which outcome does the source give for `CCCCCCCCCCCCCCO` here?
**A.** The outcome was “inactive”.

**Q.** `CCCCCCCCN(C)C` was tested. Which outcome did it give?
**A.** The outcome was “inactive”.

**Q.** For `CCCCCCCC/C=C\CCCCCCCC(=O)OC[C@@H](O)[C@H]1OC[C@H](O)[C@H]1O`, which outcome is on record?
**A.** Its outcome is “inactive”.

**Q.** With `CCCc1ccccc1` as the molecule, how does the outcome read?
**A.** The outcome was “inactive”.

**Q.** With `CCCCC(CC)C(=O)OCCOCCOCCOC(=O)C(CC)CCCC` (centres undefined) as the molecule, how does the outcome read?
**A.** Its outcome is “inactive”.

**Q.** `c1ccc2cc3ccccc3cc2c1` was tested. Which outcome did it give?
**A.** The outcome was “inactive”.

**Q.** How did the outcome turn out when `OCCOCCOCCO` was run?
**A.** The outcome was “inactive”.

**Q.** With `NC(=O)NN=Cc1ccc([N+](=O)[O-])o1` as the molecule, how does the AC50 read?
**A.** Its AC50 is 9.92 µM (active).

**Q.** For `Cn1cc[nH]c1=S`, which outcome is on record?
**A.** The outcome was “inactive”.

**Q.** How did the outcome turn out when `O=S1(=O)CCCO1` was run?
**A.** Its outcome is “inactive”.

**Q.** Which AC50 does the source give for `c1ccc(C(O[C@@H]2CCCN(CCc3ccc4c(c3)OCO4)C2)c2ccccc2)cc1` here?
**A.** Its AC50 is 75.4 µM (active).

**Q.** For `CCn1nc(C)c2c1C(=O)NCC(c1ccc(O)cc1)=N2`, which outcome is on record?
**A.** The outcome was “inactive”.

**Q.** Which outcome does the source give for `c1ccc2ncccc2c1` here?
**A.** The outcome was “inactive”.

**Q.** `OC(Cn1cncn1)(Cn1cncn1)c1ccc(F)cc1F` was tested. Which outcome did it give?
**A.** The outcome was “inactive”.

**Q.** Which outcome does the source give for `CCc1cccc(CC)c1N` here?
**A.** Its outcome is “inactive”.

**Q.** Which outcome does the source give for `CCN(CC)C(=S)SSC(=S)N(CC)CC` here?
**A.** Its outcome is “inactive”.
